Screening data as filed in PubChem BioAssay.
An excerpt weighted towards active compounds, which were near 2.4% of everything screened.
D2 ag-1 – Beta-Arrestin HTS for Positive Allosteric Modulators of the Human D2 Dopamine Receptor: Agonists. AID 624465, 2012. 0.084% of 360,000 active. activation, % (test concentration not listed). D(2) dopamine receptor (Homo sapiens), P14416. DiscoveRx PathHunter D2 beta-arrestin, luminescence, 90 min; 100% = 57 uM dopamine signal; in the data active = activation above about 40%; inconclusive = between about 15% and that limit
Target sequence (P14416 whole entry, looked up): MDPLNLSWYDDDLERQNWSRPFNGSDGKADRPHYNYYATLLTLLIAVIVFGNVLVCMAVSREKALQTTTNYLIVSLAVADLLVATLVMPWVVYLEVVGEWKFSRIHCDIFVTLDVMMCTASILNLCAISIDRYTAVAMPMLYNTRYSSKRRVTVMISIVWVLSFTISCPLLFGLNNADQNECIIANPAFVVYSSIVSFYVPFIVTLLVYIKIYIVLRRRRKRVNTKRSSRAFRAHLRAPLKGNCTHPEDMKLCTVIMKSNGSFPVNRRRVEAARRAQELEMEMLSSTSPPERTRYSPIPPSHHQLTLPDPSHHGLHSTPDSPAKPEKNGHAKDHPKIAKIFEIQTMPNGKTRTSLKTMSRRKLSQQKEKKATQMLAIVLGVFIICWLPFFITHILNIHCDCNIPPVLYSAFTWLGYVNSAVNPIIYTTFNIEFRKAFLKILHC
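DiscoveRx PathHunter D2 beta-arrestin cells (2,100/well) attached overnight, then compound-stimulated 90 min at 37 C in HBSS/10 mM HEPES/0.1% Tween-20 buffer; beta-galactosidase complementation read by luminescence after 1 h at ambient temperature. Dopamine 57 uM final (EC100) as control.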
D2 PAM-1 – Beta-Arrestin HTS for Positive Allosteric Modulators of the Human D2 Dopamine Receptor: Potentiators; DiscoveRx D2 beta-arrestin cells, luminescence, 90 min; 100% = 57 uM dopamine signal; potentiation, % (no concentration beside the values); 0.23% of 360,000 active; AID 624464, 2012; in the data active = potentiation above about 50%; inconclusive = mostly about 30% to 49%
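D2 cells co-treated with compound plus 50 nM dopamine (EC20) for 90 min at 37 deg C to detect potentiation. Beta-arrestin recruitment was read as enzyme-fragment luminescence after 1 h at ambient temperature. Full response was set by 57 uM dopamine.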
D2 antag – HTS Assay for Allosteric Antagonists of the Human D2 Dopamine Receptor: Primary Screen for Antagonists | D(2) dopamine receptor (Homo sapiens), P14416 | HEK293 TREx D2 cells, calcium flux, dopamine EC80 | inhibition, % at 10 µM | 2% of 340,000 active | AID 485344, 2010; in the data active = inhibition above about 30%; inactive = below that, where a call was filed; also: 0% is about no effect
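Calcium mobilization kinetics were recorded at 1 s intervals in tetracycline-induced HEK293 T-REx D2 cells, first for 180 s after compound addition and then 180 s after EC80 dopamine.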
D2 ag-2 – HTS Assay for Allosteric Agonists of the Human D2 Dopamine Receptor: Primary Screen for Agonists; 0.53% of 340,000 active; AID 485358, 2010; HEK293 T-REx D2 cells, calcium flux agonist mode; activation, % at 2 µM;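 active = activation over 3 SD above normal in the single-dose calcium agonist read, cut at about 30% in these data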; also: 0% is about no effect
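Calcium-flux readout, 1 cycle/sec over 180 s following compound pin transfer, in inducible HEK293 Trex D2 cells (force-coupled); dopamine controls included. Positive calcium responses during this window marked compounds as potential agonists.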
D2 PAM-2 – HTS Assay for Positive Allosteric Modulators of the Human D2 Dopamine Receptor: Primary Screen for Potentiators; D(2) dopamine receptor (Homo sapiens), P14416; potentiation, % at 10 µM; 0.34% of 340,000 active; HEK293 T-REx D2, calcium flux, EC20 dopamine potentiation;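 active = potentiation over 3 SD above the plate norm, cut at about 30% in these data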; also: 0% is about no effect
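Tetracycline-induced Hek293 Trex D2 cells, force-coupled to calcium, loaded with no-wash calcium dye. Compound added with 180 s kinetic read for agonism, then EC20 dopamine and a further 180 s read for potentiation.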
Starred values were filed as active, the others as inactive; ? = inconclusive; nt = no result shown; ! = not active in a repeat.

SMILES | D2 ag-1 | D2 PAM-1 | D2 antag | D2 ag-2 | D2 PAM-2
N#Cc1cccc(NC(=O)CSc2nc3c(cc2C#N)N2CCC3CC2)c1 | nt | nt | nt | 0 | -3
CN(C)C1(CNC(=O)c2ccc(NS(=O)(=O)c3ccc(Cl)c(Cl)c3)cc2)CCCCC1 | -1 | -3 | 8 | 1 | 0
COC(=O)c1cncn1C(C)c1ccccc1 (stereo not drawn) | -3 | -4 | 20 | -1 | -2
COc1ccccc1CN1CCN(Cc2ccc(Cl)cc2)CC1 | -1 | -23 | 76* | 1 | -24
c1ccc(CCCN2CCN(CCOC(c3ccccc3)c3ccccc3)CC2)cc1 | 3 | -26 | nt | nt | nt
COc1ccc2[nH]cc(CCN)c2c1 | 5 | -48 | -4 | 34* | -4
C1=C(CCNCc2ccccc2)CCCC1 | -3 | -8 | 39* | 0 | -13
O=c1cccc2n1CC1CC2CN(C(c2ccccc2)c2sc3ncnn3c2O)C1 (stereo not drawn) | -2 | -1 | 32* | 1 | 4
C=Cc1ccc(Cn2c(C)c(CNCCc3cc(OC)ccc3OC)c(C(=O)O)c2C)cc1 | nt | nt | nt | 1 | 5
Cc1ccc(NC(=O)N(Cc2ccc3c(c2)OCO3)C2CCN(Cc3ccccc3)CC2)cc1Cl | nt | nt | nt | 4 | nt
Cc1cc(C)cc(-n2c(/C=C/c3cccc(F)c3)nc3ccccc3c2=O)c1 | nt | nt | nt | 0 | 7
CNCCc1c[nH]c2ccc(O)cc12 | 55* | ? | nt | nt | nt
Fc1ccccc1CCNCc1cccc2ccccc12 | -4 | -35 | 31* | 0 | -33
CCOC(=O)c1c(C)n(Cc2ccco2)c2c1cc(O)c1ccccc12 | ? | 72* | -9 | 1 | -6
Cc1ccnc(-n2c(-c3ccccc3)nc3ccccc3c2=O)c1 | 0 | -10 | 33* | 0 | 16
COc1ccccc1N1CCN(Cc2c(F)cccc2Cl)CC1 | -1 | -42 | -20 | 4 | -29
CC1(C(=O)O)CC12c1ccccc1-c1ccccc12 (stereo not drawn) | -1 | -4 | nt | nt | nt
COc1cccc(-n2c(/C=C/c3ccccc3O)nc3ccccc3c2=O)c1 | nt | nt | nt | -1 | nt
Cc1ccccc1-n1nc(C)c2c1NC(=O)CSC2c1ccccc1C(F)(F)F (stereo not drawn) | nt | nt | nt | -1 | -1
CN1CCN(c2c[nH]c(=O)[nH]c2=O)CC1 | -1 | 8 | 36* | 1 | 13
Cc1ccccc1CN1C(=O)CN=C(c2ccccc2)c2cc(Cl)ccc21 | nt | nt | nt | 2 | -12
Cc1ccsc1C(=O)C1CCCN(Cc2cc(C(C)C)n[nH]2)C1 (stereo not drawn) | 0 | -16 | 80* | -1 | -32
COc1cc(CN2CC=C(c3ccc(F)cc3)CC2)cc(OC)c1 | -2 | -2 | 81* | 0 | -30
CN1C[C@H](CNC(=O)OCc2ccccc2)C[C@@H]2c3cccc4c3c(cn4C)C[C@H]21 | 3 | -26 | 78* | 11 | -28
CCCCn1c(O)c(/C=N/N2CCOCC2)c(=O)[nH]c1=S | -4 | -13 | 6 | -1 | -2
SMILES | D2 ag-1 | D2 PAM-1 | D2 antag | D2 ag-2 | D2 PAM-2
COc1ccc2c(CN3CC=C(c4ccccc4)CC3)cc(=O)oc2c1 | -2 | -21 | 2 | 0 | -5
CCN1CCN(c2ccc(NC(C)=O)cc2Cl)CC1 | -4 | -5 | 42* | 0 | 9
Cc1cc(OCC(=O)N2CCN(CCc3ccncc3)CC2)cc(C)c1Cl | nt | nt | nt | nt | -11
c1cc2n(c1)-c1c(ccc3c1OCO3)CNC2c1ccc2c(c1)OCO2 (stereo not drawn) | -5 | -36 | 51* | 0 | 1
Cn1c(O)c(C=Nc2ccc(F)cc2)c(=O)[nH]c1=O | 0 | 4 | 35* | -1 | -7
C/C(=N\Nc1ccccc1)c1c(O)n(Cc2ccccc2)c(=O)[nH]c1=O | 11 | 57* | -10 | -1 | 8
Cc1ccsc1C(=O)C1CCCN(Cc2ccn[nH]2)C1 (stereo not drawn) | -2 | -28 | 12 | 0 | 5
COC(=O)CC1=C(C(=O)OC)C2(C(=O)Nc3c(C)cccc32)C(C#N)=C(N)O1 (stereo not drawn) | 12 | 70* | 5 | 0 | 3
Nc1c(C(=O)Nc2ccc(Cl)c(C(F)(F)F)c2)sc2nc3c(cc12)N1CCC3CC1 | nt | nt | nt | 0 | -2
c1ccc(-c2cc(-c3ccccc3)[n+](-c3ccccc3)c(-c3ccccc3)c2)cc1 | 14 | 23 | nt | nt | nt
CCCC12CN3CC(C)(CN(C1)C3c1ccccn1)C2=O (stereo not drawn) | nt | nt | nt | 0 | 6
CCN1C(=O)CC(c2cccnc2)=Nc2ccccc21 | 1 | -10 | 31* | 1 | 3
Cc1ccc(CN2CCN(Cc3ccccc3F)CC2)cc1 | -4 | -21 | 39* | -1 | -15
Cc1cccc(N2CCN(Cc3ccc4c(c3)OCO4)CC2)c1C | 1 | -24 | 66* | 0 | -27
O=C(COc1ccccc1Cl)N1CCN(CCc2ccccn2)CC1 | nt | nt | nt | -2 | -3
COC(=O)C1=CCCN(C)C1 | 1 | 2 | -7 | 31* | -12
COc1c(C)cc(C(=O)C2CCCN(Cc3cccc(C)n3)C2)cc1C (stereo not drawn) | -5 | -16 | 5 | 38* | -6
COc1ccc(C(c2c(O)c3ccccc3oc2=O)c2c(C)n(C)n(-c3ccccc3)c2=O)cc1 (stereo not drawn) | -4 | -3 | 93* | 1 | -4
C#CC1(O)CCC2C3CCC4=C/C(=N/OCC(=O)NCC(=O)NC(C(=O)O)C(C)C)CC[C@]4(C)C3CC[C@@]21C (stereo partly drawn) | 1 | -5 | 60* | 1 | -9
Clc1ccccc1CN1CCN(c2ccccc2Cl)CC1 | 3 | -19 | -25 | 15 | -25
CCOC(=O)c1cncn1C(C)c1ccccc1 (stereo not drawn) | -5 | -5 | 35* | 11 | -18
CN1CCN(c2ccccc2N)CC1 | 0 | -14 | -12 | 1 | -6
CC(C)c1ccc(OCC(=O)N2CCN(CCc3ccncc3)CC2)cc1 | nt | nt | nt | 1 | 4
Cc1ccc(Cl)cc1NC(=O)N(Cc1ccc2c(c1)OCO2)C1CCN(Cc2ccccc2)CC1 | nt | nt | nt | 2 | -19
COc1ccccc1OCC#CCN1CCCC(C)C1 (stereo not drawn) | -5 | 4 | 57* | 0 | -38
